Drawing on PubChem BioAssay (Tox21), this text covers Potency for 21 molecules.

Test [1] is described as follows: qHTS assay to identify small molecule agonists of the vitamin D receptor (VDR) signaling pathway - cell viability counter screen (AID 743224). Also: nearly all actives have a fitted effect of over 50% in size. Also: potency is read from the fitted curve at half-maximal effect. In outline: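 VDR-bla cell line, quantitative HTS format; 16 h compound incubation (37C, 5% CO2); ATP-based CellTiter-Glo luminescence measured in the reporter assay wells.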
The nature of test [2]: qHTS assay to identify small molecule antagonists of the vitamin D receptor (VDR) signaling pathway - cell viability counter screen (AID 743225). Also: nearly all actives have a fitted effect of over 50% in size. Also: potency is read from the fitted curve at half-maximal effect. In outline: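 Read-out: CellTiter-Glo luminescence measured 30 min after reagent addition at room temperature. Cells were VDR-bla HEK 293T exposed 16 h at 37C, 5% CO2, to compound with 3 nM final calcitriol agonist.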
A general note: Quantitative high-throughput screening tests each substance at several concentrations.

Test [3] is described as follows: qHTS assay to identify small molecule agonists of the NFkB signaling pathway - cell viability counter screen (AID 1159515; calls by dose curve; also: nearly all actives have a fitted effect of over 55% in size; also: potency is read from the fitted curve at half-maximal effect). The procedure, abridged:
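Viability in NFkB-bla ME-180 cells was measured by CellTiter-Glo luminescence, 30 min room temperature, in wells already treated 5 hr with compounds and read for reporter FRET.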

Test [4] in a line: qHTS assay to identify small molecule agonists of the endoplasmic reticulum stress response signaling pathway - cell viability counter screen (AID 1159517; calls by dose curve; also: nearly all actives have a fitted effect of over 50% in size; also: potency is read from the fitted curve at half-maximal effect). The procedure, abridged: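 Luminescence readout: CellTiter-Glo, 30 min RT, same wells as the ESRE-bla reporter read. HeLa ESRE-bla, 1,500 cells/well, o/n 37 C; cpd 5 hr 37 C/5% CO2.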
Test [5] can be described thus: qHTS assay to identify small molecule antagonists of the retinoid-related orphan receptor gamma (ROR-gamma) signaling pathway - cell viability counter screen (AID 1159520). Also: nearly all actives have a fitted effect of over 50% in size. Also: potency is read from the fitted curve at half-maximal effect. The procedure, abridged: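 Tet-on ROR gamma CHO cells (1,000/well) were plated 4 hr, given compounds in DMSO for 2 hr at 37 C, then induced with 1 uM final doxycycline for 16 hr. Viability was read as ATP by CellTiter-Glo luminescence after 30 min.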

For test [6], the target named is Nuclear receptor ROR-gamma (Homo sapiens) (UniProt P51449). Nature of the test: qHTS assay to identify small molecule antagonists of the retinoid-related orphan receptor gamma (ROR-gamma) signaling pathway (AID 1159521; also: nearly all actives have a fitted effect of over 50% in size; also: potency is read from the fitted curve at half-maximal effect). The procedure, abridged:
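CHO Tet-on RORγ, RORE-luc reporter. Cpd 2 h pre-incubation, then dox hyclate 1 uM final, 16 h, 37 C/5% CO2. ONE-Glo luminescence; decrease = antagonist.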

Test [7] in a line: qHTS assay to identify small molecule agonists of the AP-1 signaling pathway - cell viability counter screen (AID 1159525; calls by dose curve; also: nearly all actives have a fitted effect of over 55% in size; also: potency is read from the fitted curve at half-maximal effect). In outline:
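ME-180 AP-1-bla, 2500 cells/well, Opti-MEM + 0.5% dialyzed FBS; overnight 37 °C; cpd 15-pt titration, 5 h 37 °C; CellTiter-Glo 30 min RT; luminescence read; normalised to TOAB and DMSO controls.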

The nature of test [8]: qHTS assay to identify small molecule agonists of the AP-1 signaling pathway (AID 1159526; calls by dose curve).
For test [9], the target named is Retinoic acid receptor RXR-alpha (Homo sapiens) (UniProt P19793). Nature of the test: qHTS assay to identify small molecule agonists of the RXR signaling pathway (AID 1159527; calls by dose curve; also: nearly all actives have a fitted effect of over 35% in size). The procedure, abridged:
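Read-out: beta-lactamase FRET ratio (405 nm excitation, 460 and 530 nm emission) after 2 hr substrate loading at room temperature. Cells were RXR-alpha-UAS-bla HEK 293T treated with compounds for 16 hr in 2% charcoal-stripped FBS medium.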

The structures appear in SMILES notation. “And” between values parts separate entries of the source, which are not always exact repeats. Equal entries are not always repeated. Results filed as inconclusive are left out. Where a structure was tested more than once in an assay, its records may differ in their call. The source made the active and inactive calls. Unless noted, calls follow the shape of the dose curve; as a rule, active = well fitted curve in the direction sought with a large enough effect in the repeat runs; inconclusive = weak or mixed curves; inactive = no such curve, though single readings can be large; an effect the other way counts as inactive or inconclusive.

Chain of Retinoic acid receptor RXR-alpha (Homo sapiens) (P19793 whole entry, looked up): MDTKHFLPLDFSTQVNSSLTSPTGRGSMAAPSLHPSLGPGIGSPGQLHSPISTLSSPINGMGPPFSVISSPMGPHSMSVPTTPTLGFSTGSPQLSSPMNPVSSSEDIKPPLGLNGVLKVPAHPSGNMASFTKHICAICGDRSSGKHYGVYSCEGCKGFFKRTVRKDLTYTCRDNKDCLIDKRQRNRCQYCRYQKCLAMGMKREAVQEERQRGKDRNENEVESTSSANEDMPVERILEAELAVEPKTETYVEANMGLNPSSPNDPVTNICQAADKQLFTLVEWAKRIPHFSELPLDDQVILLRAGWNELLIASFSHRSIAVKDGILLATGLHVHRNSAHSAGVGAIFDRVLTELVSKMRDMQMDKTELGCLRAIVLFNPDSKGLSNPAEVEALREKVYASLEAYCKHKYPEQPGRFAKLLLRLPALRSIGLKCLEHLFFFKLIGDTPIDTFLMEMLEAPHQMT

As to `O=C1C(Cl)=C(Cl)C(=O)C(Cl)=C1Cl`, the Potency is 12.3 µM (active) and 13.8 µM (active) in test [1]; 17.4 µM (active) in [2]; 38.9 µM (active) in [3]; 54.8 µM (active) in test [4]; 15.3 µM (active) in test [5]; 12.1 µM (active) and 30.6 µM (active) in [6]. In addition, the Potency result in [7] is “inactive”.
As to `BrCCCBr`, the Potency entry in test [1], in [2], in test [3], in test [4], in test [5] and in test [6] was “inactive” in each case. For the same molecule, the Potency result in [7], in [8] and in [9] was “inactive” each time.
Turning to `N#CC(C#N)=NNc1cccc(Cl)c1`, the Potency in test [1] was 6.92 µM (active); in test [2], 8.71 µM (active); in test [5], 2.73 µM (active); in [6], 486 nM (active). For the same molecule, the Potency result in test [3], in test [4] and in test [7] was “inactive” throughout.
In the case of `O=C(N[C@H]1N=C(c2ccccc2F)c2cccc3c2N(CC3)C1=O)c1cc2ccccc2[nH]1`, the Potency result in [1], in test [2], in test [3], in test [4], in [5] and in [6] was “inactive” each time. The Potency entry in test [7] and in test [9] was “inactive” throughout.
In the case of `Cc1nn(-c2cc(NS(C)(=O)=O)c(Cl)cc2Cl)c(=O)n1C(F)F`, the Potency result in test [1], in [2], in test [3], in test [4], in test [5] and in [6] was “inactive” throughout. The Potency result in [7] and in test [8] was “inactive” each time.
Turning to `C[C@]12C/C(=C/O)C(=O)C[C@@H]1CC[C@@H]1[C@@H]2CC[C@@]2(C)[C@H]1CC[C@]2(C)O`, the Potency entry in [1], in [2], in [3], in test [7] and in test [8] was “inactive” throughout. Further, the Potency in test [4] was 24.8 µM (active) and 16.9 µM (active); in test [5], 61.7 µM (active); in [6], 30.9 µM (active) and 29.8 µM (active).
With `ClC1=C(Cl)[C@]2(Cl)[C@H]3[C@H]([C@@H]4C=C[C@H]3C4)[C@@]1(Cl)C2(Cl)Cl`, the Potency result was “inactive and 54.9 µM (active)” in test [1]; 54.9 µM (active) in [3]; 21.8 µM (active) and 49 µM (active) in [4]; 61 µM (active) in test [5]; 54400 nM (active) in [6]; 38.9 µM (active) in test [7]. Besides, the Potency result in [2] and in [9] was “inactive” in each case.
Consider `CCOP(=O)(OCC)Oc1cc(C)nc(C(C)C)n1`, for which the Potency result in [1], in test [2], in [3], in test [4], in test [5] and in test [6] was “inactive” each time. In addition, the Potency result in test [7], in test [8] and in [9] was “inactive” in each case.
For `CCOP(=S)(OCC)Oc1cc(C)nc(N(CC)CC)n1`, the Potency result in test [1], in [3], in [4], in [5], in test [6] and in [7] was “inactive” each time. For the same molecule, the Potency entry in test [9] was “inactive”.
Consider `CCN(CC)C(=S)S`, for which the Potency was 4.87 µM (active) and 6.92 µM (active) in test [1]; 13.8 µM (active) in [3]; 27.5 µM (active) and 9.63 µM (active) and 12.2 µM (active) in [6]; 38.7 µM (active) in [7]. For the same molecule, the Potency entry in [2], in test [4] and in [5] was “inactive” throughout.
Regarding `CCC[CH2][Sn]([CH2]CCC)([CH2]CCC)[CH2]CCC`, the Potency was 38.9 µM (active) in [1]; 49 µM (active) in [2]; 30.9 µM (active) in [3]; 21.9 µM (active) in [4]; 10.9 µM (active) in test [5]; 6110 nM (active) in test [6]. Besides, the Potency in [7] is 21.9 µM (active).
Regarding `COP(=S)(OC)Oc1ccc([N+](=O)[O-])c(C)c1`, the Potency entry in test [1], in test [2], in test [3], in test [4], in [5] and in [6] was “inactive” each time. Besides, the Potency result in test [7] and in test [8] was “inactive” in each case.
For the molecule `BrCC(Br)(Br)Br`, the Potency result in test [1], in [2], in test [3], in test [4], in test [6] and in [7] was “inactive” in each case. In addition, the Potency result in test [8] is “inactive”. Moreover, the Potency in test [5] was 50.3 µM (active).
`C=Cc1cccc(CCl)c1`: the Potency entry in [1], in test [2], in [3], in [4], in [5] and in test [6] was “inactive” each time. The Potency entry in [7] and in test [8] was “inactive” each time.
Take `CC(Cc1ccc(OCC(=O)O)cc1)NCC(O)c1csc(C(F)(F)F)n1` (stereo not given): the Potency result in test [1], in test [2], in [3], in test [4], in [5] and in test [6] was “inactive” in each case. Further, the Potency result in test [7] and in test [8] was “inactive” in each case.
Regarding `Nc1nc(N)c(N)c(N)n1`, the Potency result in [1], in test [2], in test [3], in test [4], in [5] and in test [6] was “inactive” in each case. The Potency result in [7] and in [8] was “inactive” in each case.
Take `[O]=[Cr](=[O])([OH])[O][Cr](=[O])(=[O])[OH]`: the Potency in [1] is 17.5 µM (active) and 21.8 µM (active); in test [2] it was 19.7 µM (active) and 21.8 µM (active); in test [3], 30.8 µM (active); in test [4], 22.1 µM (active) and 34.6 µM (active); in [5], 5.5 µM (active) and 2.43 µM (active); in test [6], 4.9 µM (active) and 4.32 µM (active). Besides, in [7], the Potency was 24.8 µM (active). Besides, the Potency result in [8] is “inactive”.
Regarding `COc1ccc2[nH]cc(CCN(C(C)C)C(C)C)c2c1`, the Potency result in [1], in test [2], in test [3], in test [4], in test [5] and in test [6] was “inactive” throughout. For the same molecule, the Potency result in [7] was “inactive”.
For `C=C(C)C(=O)[O][Sn]([CH2]CCC)([CH2]CCC)[CH2]CCC`, the Potency was 0.49 µM (active) in test [1]; 1.95 µM (active) in [2]; 0.436 µM (active) in test [3]; 0.692 µM (active) in test [4]; 1.37 µM (active) in test [5]; 306 nM (active) in test [6]. Further, the Potency in test [7] was 0.977 µM (active).
Consider `N#Cc1c2ccccc2cc2ccccc12`, for which the Potency result in [1], in [3], in test [4], in [5], in test [6] and in [7] was “inactive” each time.
Take `[Cl][Hg][c]1ccccc1`: the Potency in [1] was 0.692 µM (active); in [2], 0.692 µM (active); in test [3], 3.89 µM (active); in test [4] it was 11 µM (active); in test [5], 1.09 µM (active); in [6] it was 611 nM (active). Further, the Potency in test [7] was 1.38 µM (active).
